Results taken from the supplement of paper PMC11732987, “Enantioselective OTUD7B fragment discovery through chemoproteomics screening and high-throughput optimisation” (Communications Chemistry, 2025).

Experiments:
Assay in all cases: log2 ratio of Biotin-Ahx-Ub-VS probe labelling (fragment/DMSO); higher = less target engagement (more negative = stronger competition), active = hit call of the paper (q ≤ 0.05, log2 ratio ≤ -1)
Settings in all cases: compound concentration: 200 uM; treatment time: 3 h
USP42 = target: T1, USP42 (UniProt Q9H9J4)
T1 sequence (whole entry): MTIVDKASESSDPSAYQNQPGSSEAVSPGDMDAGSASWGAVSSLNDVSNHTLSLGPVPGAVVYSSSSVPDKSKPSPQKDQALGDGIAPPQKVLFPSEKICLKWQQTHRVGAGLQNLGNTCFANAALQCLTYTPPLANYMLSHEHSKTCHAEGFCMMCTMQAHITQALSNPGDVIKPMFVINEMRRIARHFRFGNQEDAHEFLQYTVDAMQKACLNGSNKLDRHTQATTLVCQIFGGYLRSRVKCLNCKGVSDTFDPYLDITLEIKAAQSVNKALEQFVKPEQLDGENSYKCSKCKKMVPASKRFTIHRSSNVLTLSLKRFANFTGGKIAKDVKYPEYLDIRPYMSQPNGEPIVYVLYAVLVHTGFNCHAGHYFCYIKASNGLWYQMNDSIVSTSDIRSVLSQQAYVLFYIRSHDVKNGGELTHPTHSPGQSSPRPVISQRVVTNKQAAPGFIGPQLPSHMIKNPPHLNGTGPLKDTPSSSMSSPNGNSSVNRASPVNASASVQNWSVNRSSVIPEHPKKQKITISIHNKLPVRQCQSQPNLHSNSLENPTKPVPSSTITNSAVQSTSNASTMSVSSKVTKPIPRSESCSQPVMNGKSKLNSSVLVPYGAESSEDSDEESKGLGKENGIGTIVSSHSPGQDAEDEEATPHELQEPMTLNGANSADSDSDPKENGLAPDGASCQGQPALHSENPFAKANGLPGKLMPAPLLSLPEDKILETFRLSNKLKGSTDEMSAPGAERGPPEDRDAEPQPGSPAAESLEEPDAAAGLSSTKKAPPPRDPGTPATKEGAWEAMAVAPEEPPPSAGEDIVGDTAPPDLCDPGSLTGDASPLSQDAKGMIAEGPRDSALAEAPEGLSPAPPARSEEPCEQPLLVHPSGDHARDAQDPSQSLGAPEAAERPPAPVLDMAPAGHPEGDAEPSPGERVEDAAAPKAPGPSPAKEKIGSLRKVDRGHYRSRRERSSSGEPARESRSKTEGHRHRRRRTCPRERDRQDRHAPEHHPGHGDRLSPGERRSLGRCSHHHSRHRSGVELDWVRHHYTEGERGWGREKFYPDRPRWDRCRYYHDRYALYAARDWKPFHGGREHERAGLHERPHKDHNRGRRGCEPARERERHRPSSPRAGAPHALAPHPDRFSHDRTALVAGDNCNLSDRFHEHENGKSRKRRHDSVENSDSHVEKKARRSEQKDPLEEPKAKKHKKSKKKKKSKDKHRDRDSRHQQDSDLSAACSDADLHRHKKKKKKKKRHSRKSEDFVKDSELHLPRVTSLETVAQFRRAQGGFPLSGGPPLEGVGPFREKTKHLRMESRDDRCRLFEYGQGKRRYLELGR
Outline: (§1)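 HEK293T lysate, 495 µg per sample in Tris/CHAPS/IGEPAL buffer with protease inhibitors, was treated in triplicate with fragment at 200 µM or vehicle for 3 h and then with Biotin-Ahx-Ub-VS at 0.5 µM final for 1 h. Labelled DUBs were NeutrAvidin-enriched, digested with LysC and trypsin, and run by diaPASEF LC-MS/MS. Spectronaut label-free quantities were global-median-normalised, and values are average log2 fragment/vehicle ratios by unpaired t-test on proteins with ≥2 unique peptides.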

USP46 = USP46 (UniProt P62068)
Chain of USP46 (P62068 whole entry): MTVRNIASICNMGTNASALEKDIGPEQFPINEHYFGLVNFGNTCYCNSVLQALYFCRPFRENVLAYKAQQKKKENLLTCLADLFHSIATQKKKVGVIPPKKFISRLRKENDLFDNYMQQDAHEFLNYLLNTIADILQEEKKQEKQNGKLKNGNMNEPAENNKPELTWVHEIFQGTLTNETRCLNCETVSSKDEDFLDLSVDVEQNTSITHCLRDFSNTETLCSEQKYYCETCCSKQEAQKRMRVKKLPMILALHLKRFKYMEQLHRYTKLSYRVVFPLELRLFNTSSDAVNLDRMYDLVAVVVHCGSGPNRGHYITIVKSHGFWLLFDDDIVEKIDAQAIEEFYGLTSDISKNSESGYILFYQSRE
Outline: as §1

USP47 = target: T2, USP47 (UniProt Q96K76)
T2 sequence (whole entry): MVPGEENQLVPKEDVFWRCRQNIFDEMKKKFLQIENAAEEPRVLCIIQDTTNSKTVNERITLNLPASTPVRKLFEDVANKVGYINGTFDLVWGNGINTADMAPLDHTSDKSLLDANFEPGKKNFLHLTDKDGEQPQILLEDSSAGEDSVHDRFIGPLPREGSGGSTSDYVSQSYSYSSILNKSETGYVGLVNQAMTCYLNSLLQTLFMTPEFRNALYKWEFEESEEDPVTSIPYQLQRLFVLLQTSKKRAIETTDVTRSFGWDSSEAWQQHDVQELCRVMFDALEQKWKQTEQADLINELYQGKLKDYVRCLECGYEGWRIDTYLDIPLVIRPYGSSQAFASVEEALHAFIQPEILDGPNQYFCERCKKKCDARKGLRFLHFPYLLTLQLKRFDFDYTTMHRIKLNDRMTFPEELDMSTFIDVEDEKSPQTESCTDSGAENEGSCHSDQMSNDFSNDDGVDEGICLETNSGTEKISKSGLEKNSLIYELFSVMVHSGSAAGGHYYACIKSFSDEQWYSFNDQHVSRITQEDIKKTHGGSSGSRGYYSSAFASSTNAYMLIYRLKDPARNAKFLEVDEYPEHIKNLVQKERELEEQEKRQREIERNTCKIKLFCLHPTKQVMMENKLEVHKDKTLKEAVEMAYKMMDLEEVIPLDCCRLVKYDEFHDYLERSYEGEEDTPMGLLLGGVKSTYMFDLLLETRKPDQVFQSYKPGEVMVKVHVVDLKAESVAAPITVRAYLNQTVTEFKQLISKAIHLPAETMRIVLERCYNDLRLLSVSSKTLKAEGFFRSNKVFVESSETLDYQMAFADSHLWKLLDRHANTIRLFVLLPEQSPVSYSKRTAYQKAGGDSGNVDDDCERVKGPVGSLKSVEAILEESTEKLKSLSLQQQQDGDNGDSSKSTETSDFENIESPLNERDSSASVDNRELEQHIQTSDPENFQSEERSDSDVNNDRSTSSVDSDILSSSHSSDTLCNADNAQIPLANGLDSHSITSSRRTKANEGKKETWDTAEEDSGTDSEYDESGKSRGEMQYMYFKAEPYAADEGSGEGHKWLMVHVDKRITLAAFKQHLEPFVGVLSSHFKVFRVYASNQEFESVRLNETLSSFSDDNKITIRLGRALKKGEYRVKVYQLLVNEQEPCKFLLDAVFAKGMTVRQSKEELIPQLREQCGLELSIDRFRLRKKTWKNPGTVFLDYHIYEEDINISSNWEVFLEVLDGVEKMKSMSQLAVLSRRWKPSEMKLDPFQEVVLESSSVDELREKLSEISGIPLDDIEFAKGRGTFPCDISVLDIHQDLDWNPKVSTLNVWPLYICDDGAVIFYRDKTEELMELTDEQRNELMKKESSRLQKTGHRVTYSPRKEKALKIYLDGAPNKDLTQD
Outline: as §1

USP48 = target: T3, USP48 (UniProt Q86UV5)
T3 sequence (whole entry): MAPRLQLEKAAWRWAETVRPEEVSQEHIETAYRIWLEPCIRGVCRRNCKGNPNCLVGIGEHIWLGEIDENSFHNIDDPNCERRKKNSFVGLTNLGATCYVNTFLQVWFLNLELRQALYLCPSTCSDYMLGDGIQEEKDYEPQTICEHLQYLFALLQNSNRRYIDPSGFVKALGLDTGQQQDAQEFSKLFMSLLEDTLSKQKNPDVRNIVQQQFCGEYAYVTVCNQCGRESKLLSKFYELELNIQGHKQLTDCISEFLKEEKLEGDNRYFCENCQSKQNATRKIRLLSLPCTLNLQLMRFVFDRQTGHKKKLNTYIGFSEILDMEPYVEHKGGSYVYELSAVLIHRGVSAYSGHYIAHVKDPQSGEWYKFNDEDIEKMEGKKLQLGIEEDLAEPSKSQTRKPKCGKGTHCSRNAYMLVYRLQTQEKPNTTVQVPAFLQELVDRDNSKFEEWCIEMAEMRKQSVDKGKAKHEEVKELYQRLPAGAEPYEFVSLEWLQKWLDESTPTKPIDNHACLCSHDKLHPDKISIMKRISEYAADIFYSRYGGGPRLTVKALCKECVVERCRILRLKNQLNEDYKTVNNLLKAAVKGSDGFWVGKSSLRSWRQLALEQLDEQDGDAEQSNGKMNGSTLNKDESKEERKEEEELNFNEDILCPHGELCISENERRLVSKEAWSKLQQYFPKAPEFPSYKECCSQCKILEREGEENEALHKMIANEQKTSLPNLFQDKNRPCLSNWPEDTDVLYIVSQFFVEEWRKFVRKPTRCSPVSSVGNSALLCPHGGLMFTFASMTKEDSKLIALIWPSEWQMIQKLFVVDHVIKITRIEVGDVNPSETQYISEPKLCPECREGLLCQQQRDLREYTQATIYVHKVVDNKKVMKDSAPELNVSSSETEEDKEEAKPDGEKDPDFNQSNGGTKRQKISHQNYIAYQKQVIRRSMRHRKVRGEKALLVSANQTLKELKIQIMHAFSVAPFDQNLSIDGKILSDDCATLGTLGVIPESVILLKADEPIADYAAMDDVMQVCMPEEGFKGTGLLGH
Outline: as §1

USP5 = target: T4, USP5 (UniProt P45974)
T4 sequence (whole entry): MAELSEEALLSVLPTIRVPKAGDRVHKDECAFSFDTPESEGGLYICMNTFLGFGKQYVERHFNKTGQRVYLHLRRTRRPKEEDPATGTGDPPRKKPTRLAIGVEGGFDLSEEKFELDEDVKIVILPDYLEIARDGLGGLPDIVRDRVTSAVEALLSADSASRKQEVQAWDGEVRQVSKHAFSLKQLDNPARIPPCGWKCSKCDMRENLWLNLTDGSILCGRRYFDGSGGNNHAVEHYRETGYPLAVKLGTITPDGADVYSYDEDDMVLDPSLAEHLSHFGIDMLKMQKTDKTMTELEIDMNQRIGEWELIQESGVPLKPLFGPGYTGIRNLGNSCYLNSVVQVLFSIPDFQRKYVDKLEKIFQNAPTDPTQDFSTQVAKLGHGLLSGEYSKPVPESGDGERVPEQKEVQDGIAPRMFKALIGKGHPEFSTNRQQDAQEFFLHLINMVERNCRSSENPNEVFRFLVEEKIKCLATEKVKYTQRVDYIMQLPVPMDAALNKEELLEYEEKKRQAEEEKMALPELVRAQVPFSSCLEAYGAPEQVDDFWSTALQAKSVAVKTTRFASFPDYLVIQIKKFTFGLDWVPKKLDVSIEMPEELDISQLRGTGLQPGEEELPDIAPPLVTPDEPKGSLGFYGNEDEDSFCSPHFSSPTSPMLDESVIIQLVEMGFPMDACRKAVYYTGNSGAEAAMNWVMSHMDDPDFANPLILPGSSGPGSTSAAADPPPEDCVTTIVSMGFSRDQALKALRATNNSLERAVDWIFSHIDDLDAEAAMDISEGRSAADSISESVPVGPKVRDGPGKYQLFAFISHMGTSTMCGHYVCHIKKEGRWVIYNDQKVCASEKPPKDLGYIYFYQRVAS
Outline: as §1

USP54 = USP54 (UniProt Q70EL1)
Chain of USP54 (Q70EL1 whole entry): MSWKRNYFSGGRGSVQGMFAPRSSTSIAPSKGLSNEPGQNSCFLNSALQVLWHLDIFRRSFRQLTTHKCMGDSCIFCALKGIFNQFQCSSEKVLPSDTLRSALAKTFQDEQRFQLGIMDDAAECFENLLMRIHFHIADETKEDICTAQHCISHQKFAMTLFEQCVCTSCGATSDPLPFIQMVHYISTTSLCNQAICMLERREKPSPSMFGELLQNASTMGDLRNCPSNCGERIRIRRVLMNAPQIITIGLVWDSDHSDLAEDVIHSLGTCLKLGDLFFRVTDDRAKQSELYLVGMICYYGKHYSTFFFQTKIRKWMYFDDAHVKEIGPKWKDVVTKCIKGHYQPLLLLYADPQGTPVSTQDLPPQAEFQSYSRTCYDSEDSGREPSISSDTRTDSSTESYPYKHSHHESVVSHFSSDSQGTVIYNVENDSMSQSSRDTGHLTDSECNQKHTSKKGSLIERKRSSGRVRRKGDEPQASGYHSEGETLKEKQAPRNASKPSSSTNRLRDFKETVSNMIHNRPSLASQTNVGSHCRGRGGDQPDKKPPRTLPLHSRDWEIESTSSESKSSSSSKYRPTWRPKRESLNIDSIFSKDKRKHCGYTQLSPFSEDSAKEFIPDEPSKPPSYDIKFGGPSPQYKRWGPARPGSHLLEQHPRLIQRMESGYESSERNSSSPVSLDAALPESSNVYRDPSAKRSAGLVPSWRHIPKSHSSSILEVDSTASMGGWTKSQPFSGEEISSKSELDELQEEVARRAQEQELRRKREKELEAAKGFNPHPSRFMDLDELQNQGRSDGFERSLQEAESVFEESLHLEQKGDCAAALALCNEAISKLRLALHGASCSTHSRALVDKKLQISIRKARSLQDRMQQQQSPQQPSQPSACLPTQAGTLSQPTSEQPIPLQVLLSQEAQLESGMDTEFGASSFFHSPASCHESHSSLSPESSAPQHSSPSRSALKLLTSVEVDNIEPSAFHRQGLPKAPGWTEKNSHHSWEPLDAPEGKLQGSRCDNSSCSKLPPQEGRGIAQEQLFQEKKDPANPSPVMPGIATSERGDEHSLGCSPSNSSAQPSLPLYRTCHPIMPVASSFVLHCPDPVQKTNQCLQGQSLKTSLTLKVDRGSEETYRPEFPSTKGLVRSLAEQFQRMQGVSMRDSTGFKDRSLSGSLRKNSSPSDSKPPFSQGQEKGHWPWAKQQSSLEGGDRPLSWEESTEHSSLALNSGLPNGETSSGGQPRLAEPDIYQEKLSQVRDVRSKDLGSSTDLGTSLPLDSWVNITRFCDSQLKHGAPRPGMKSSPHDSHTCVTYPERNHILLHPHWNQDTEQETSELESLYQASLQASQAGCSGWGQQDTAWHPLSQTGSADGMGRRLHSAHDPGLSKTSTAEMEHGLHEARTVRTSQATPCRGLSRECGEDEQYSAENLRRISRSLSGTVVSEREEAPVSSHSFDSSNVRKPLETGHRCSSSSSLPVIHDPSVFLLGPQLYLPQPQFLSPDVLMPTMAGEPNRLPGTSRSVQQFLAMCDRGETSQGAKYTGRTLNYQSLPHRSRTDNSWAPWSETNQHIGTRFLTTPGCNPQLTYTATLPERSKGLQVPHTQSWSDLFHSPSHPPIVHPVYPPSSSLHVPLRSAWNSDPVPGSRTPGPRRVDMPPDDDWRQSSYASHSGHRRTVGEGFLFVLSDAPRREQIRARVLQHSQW
Outline: as §1

USP7 = USP7 (UniProt Q93009)
Chain of USP7 (Q93009 whole entry, looked up): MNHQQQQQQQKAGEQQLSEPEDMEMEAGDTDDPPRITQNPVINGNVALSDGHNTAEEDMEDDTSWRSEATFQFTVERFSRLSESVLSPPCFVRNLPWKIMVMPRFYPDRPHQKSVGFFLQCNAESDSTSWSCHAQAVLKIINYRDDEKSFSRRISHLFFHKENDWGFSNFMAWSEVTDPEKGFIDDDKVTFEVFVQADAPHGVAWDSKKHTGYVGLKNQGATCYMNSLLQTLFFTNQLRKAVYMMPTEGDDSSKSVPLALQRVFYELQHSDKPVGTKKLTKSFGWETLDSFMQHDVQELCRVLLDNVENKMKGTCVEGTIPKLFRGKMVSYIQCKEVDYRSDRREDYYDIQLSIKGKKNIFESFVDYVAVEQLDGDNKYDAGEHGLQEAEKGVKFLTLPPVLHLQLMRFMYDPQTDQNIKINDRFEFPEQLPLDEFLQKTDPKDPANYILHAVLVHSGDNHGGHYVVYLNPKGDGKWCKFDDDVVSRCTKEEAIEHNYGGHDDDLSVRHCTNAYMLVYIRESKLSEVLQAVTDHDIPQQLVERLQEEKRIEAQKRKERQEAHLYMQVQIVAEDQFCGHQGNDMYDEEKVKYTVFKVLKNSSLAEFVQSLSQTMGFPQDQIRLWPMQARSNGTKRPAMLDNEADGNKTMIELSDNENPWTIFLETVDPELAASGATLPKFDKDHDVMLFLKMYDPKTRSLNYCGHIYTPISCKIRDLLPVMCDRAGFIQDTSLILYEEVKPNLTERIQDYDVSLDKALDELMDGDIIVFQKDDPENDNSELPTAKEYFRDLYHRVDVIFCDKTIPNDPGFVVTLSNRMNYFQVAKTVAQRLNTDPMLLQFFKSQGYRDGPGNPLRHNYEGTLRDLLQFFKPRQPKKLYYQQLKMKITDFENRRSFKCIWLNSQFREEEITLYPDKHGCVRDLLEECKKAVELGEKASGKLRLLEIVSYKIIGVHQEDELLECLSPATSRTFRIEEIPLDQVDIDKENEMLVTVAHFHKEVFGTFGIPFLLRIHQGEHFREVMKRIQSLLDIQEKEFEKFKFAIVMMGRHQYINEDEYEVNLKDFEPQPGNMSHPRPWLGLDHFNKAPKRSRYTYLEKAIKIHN
Outline: as §1

USP8 = target: T5, USP8 (UniProt P40818)
T5 sequence (whole entry): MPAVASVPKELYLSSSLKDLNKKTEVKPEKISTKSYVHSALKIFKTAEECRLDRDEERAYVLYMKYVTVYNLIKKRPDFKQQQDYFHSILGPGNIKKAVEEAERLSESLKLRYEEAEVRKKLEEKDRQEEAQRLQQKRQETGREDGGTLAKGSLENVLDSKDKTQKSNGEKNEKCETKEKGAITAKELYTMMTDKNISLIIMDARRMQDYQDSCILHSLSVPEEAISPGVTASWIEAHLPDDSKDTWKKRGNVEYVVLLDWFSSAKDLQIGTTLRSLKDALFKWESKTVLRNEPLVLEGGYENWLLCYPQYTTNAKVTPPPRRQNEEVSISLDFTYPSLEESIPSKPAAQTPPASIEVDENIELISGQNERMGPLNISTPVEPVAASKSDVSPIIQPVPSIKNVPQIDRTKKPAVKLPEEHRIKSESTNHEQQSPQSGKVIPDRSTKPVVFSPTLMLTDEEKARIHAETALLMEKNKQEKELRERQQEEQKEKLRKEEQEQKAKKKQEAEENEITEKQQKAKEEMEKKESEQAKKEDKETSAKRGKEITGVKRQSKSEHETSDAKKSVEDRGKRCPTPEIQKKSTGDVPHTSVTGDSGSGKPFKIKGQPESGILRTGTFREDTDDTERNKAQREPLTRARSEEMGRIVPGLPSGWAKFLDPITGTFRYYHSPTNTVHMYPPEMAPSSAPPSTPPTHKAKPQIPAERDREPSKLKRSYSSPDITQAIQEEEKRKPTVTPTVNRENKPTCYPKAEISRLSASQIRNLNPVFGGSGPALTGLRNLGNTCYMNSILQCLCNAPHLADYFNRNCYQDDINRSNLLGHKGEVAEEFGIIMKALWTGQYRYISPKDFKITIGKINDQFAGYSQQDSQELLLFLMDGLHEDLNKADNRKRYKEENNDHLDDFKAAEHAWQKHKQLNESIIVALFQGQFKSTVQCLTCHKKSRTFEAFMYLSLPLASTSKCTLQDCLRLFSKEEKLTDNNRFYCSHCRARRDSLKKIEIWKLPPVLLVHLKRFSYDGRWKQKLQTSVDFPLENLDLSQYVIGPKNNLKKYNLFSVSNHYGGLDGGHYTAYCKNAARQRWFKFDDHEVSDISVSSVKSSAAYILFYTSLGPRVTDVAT
Outline: as §1

USP9X = USP9X (UniProt Q93008)
Outline: as §1

UniProt O00487 = target: UniProt O00487
Chain of UniProt O00487 (O00487 whole entry): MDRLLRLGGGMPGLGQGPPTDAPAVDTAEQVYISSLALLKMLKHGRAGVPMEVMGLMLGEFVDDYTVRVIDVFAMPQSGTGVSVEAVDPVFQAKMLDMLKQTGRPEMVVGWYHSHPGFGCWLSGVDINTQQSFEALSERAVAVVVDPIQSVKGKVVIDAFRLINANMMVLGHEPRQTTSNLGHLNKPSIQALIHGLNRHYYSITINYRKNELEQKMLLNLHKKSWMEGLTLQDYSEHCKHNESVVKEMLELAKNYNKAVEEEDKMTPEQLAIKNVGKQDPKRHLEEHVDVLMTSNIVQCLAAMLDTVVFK
Outline: as §1

Measured: log2 ratio of Biotin-Ahx-Ub-VS probe labelling

O=C(CN1CCN(C(=O)CCl)CC1)Nc1cccc(F)c1
inactive: USP42 -0.241 | USP46 -0.173 | USP47 -0.178 | USP48 -0.419 | USP5 0.215 | USP54 0.835 | USP7 -0.436 | USP8 -0.23 | USP9X -0.429 | UniProt O00487 0.0211
